Here are results for 40 compounds from PubChem BioAssay (EPA / NIEHS).

Inconclusive results are not listed. The source made the active and inactive calls. The calls were made as follows: active = hit-call score of the fitted dose curve at least 0.9, where 1 is the maximum; inconclusive = response in the unintended direction; inactive = score below 0.9.

Read-out in the assay: glucuronosyltransferase (UGT1A1), UGT1A1 (gene 54658)
Put plainly: CLD_UGT1A1_48hr: CellzDirect (CLD) Gene Expression Assay for glucuronosyltransferase (UGT1A1) at 48 hours (AID 2283709).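 Also: actives increase expression relative to DMSO so potency refers to induction.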 As to the method: CLD_48hr is a cell-based, multiplexed-readout assay that uses hepatocyte, a human liver primary cell, with measurements taken at 48 hours after chemical dosing in a 96-well plate.CLD_UGT1A1_48hr is one of 16 assay component(s) measured or calculated from the CLD_48hr assay. It is designed to make measurements of mRNA induction, a form of inducible reporter, as detected with chemiluminescence signals by Quantitative Nuclease Protection Assay (qNPA) technology.Data from the assay component CLD_UGT1A1_48hr was analyzed at the endpoint, CLD_UGT1A1_48hr, in the positive analysis fitting direction relative to DMSO as the negative control and baseline of activity. Using a type of inducible reporter, gain-of-signal activity can be used to understand changes in the reporter gene as they relate to the gene UGT1A1. Furthermore, this assay endpoint can be referred to as a primary readout. To generalize the intended target to other relatable targets, this assay endpoint is annotated to the transferase intended target family, where subfamily is glucuronosyltransferase.
Human hepatocyte cultures were treated daily for two consecutive days with fresh dosing solutions containing appropriate concentrations of the 320 ToxCast chemicals (chemical identities were blinded to CellzDirect and other ToxCast collaborators), vehicle control (0.2% DMSO), and positive control inducers as summarized in Table 1. Due to the large number of treatment groups and chemicals examined, the ToxCast chemicals were divided into two groups (spanning two independent cultures of hepatocytes from separate donor preparations (Hu778: ToxCast plates 1 and 2; Hu776: ToxCast plates 3 and 4). Each preparation of human hepatocyte cultures was treated with respective vehicle control, medium only control, set of six positive controls/reference chemicals for the five hepatic receptor pathways, and a subset of eight of the ToxCast chemicals (indoxacarb, pyrithiobac-sodium, norflurazon, cyhalofop-butyl, methomyl, thiram, acetochlor, and propiconazole). These replicate data, coupled with internal replicates designed within the blinded ToxCast chemical library, provided additional data to evaluate interindividual differences between hepatocyte preparations and their potential impact on chemical profiles.Cell morphology and integrity were evaluated using phase-contrast microscopy as an indicator of hepatocyte cell health (Tyson & Green, 1987). Cultures for each treatment group (i.e., media, vehicle [0.2% DMSO], positive control inducers [multiple concentrations], and the ToxCast chemicals [multiple concentrations]) were observed and cell morphology was assessed relative to vehicle control cultures at each harvest time point (0, 6, 24, or 48 h). […] Images were evaluated at the conclusion of the study to assess changes in cell integrity and account for the effects of chemical exposure on uncharacteristic changes in concentration-dependent gene expression profiles. The results from these determinations of apparent cytotoxicity were annotated (yes/no) alongside the corresponding qNPA data for reference.At the conclusion of each treatment period, hepatocyte cultures (96-well) were washed with 1 volume of HBSS, lysed by addition of 25 ul ArrayPlate lysis buffer (HTG, Tucson, AZ), and 70 ul/well of Denaturation Oil, denatured by incubation at 95C for 10 min, and frozen at approximately -70C until analysis by nuclease protection assay (qNPA) (Roberts et al., 2007). For qNPA analysis, cell lysates were thawed at 50C for approximately 30 min, qNPA probes were added, and samples were incubated at 95C for 10 min to begin the detection process by denaturing the target RNA, dissociating the duplexes and secondary structure hybridization. At the conclusion of the hybridization period, S1 nuclease reagent was added to each sample to digest all nonprotected nucleotides at 50C for 60-90 min. […]
On to `CCCCCOC(=O)COc1cc(N2C(=O)C3=C(CCCC3)C2=O)c(F)cc1Cl`, for which the compound was classed as inactive. Take `CCCCCCC(C)OC(=O)COc1nc(F)c(Cl)c(N)c1Cl` (stereo not given): the compound was classed as inactive. Same read-out and setting: next, `COC(=O)c1ccccc1S(=O)(=O)NC(=O)Nc1nc(OC(F)F)cc(OC(F)F)n1`: “inactive”; `CCOC(=O)COc1cc(-n2ncc(C(F)(F)F)c(C)c2=O)c(F)cc1Cl`: “inactive”. Turning to `CCOC(=O)[C@H](C)Oc1ccc(Oc2nc3ccc(Cl)cc3o2)cc1`, the compound was called inactive. Still for that read-out and setting: next, `c1ccc2[nH]c(-c3cscn3)nc2c1`: “inactive”; `COC(=O)c1ccc(CNS(C)(=O)=O)cc1S(=O)(=O)NC(=O)Nc1nc(OC)cc(OC)n1`: “inactive”.

For `CCOC(=O)C(C)Oc1ccc(Oc2cnc3cc(Cl)ccc3n2)cc1` (stereo not given), the compound was called inactive. As to `COC(=O)c1cccc(C)c1S(=O)(=O)NC(=O)Nc1nc(OCC(F)(F)F)nc(N(C)C)n1`, the call was inactive.

On to `COC(=O)c1ccc(I)cc1S(=O)(=O)NC(=O)Nc1nc(C)nc(OC)n1`, for which the outcome was inactive. `CCCCC(CC)CN1C(=O)C2C3C=CC(C3)C2C1=O` (stereo not given): the call was inactive. Consider `CC(C)(C)[C@@H](O)[C@@H](Cc1ccc(Cl)cc1)n1cncn1`, for which the result was inactive. The same measure, in the same setting: then `O=C(O)C1(C(=O)Nc2ccc(Cl)cc2Cl)CC1`, with “inactive”; and `O=C(Nc1ccc([N+](=O)[O-])cc1Cl)c1cc(Cl)ccc1O`, with “inactive”; and `CCC(O)=C1C(=O)CC(C(=O)O)CC1=O` (stereo not given), with “inactive”.

Turning to `CCCN(CCC)C(=O)SCC`, the result was inactive. Still for that read-out and setting: then `OB(O)O`, with “inactive”; and `CCCOC(=O)NCCCN(C)C`, with “inactive”; and `CC(C)(c1ccc(O)cc1)c1ccc(O)cc1`, with “inactive”. Turning to `CCCN(CCC)c1c([N+](=O)[O-])cc(C(F)(F)F)c(N)c1[N+](=O)[O-]`, the AC50 (commonly the midpoint of the concentration-response curve, whichever way the signal moves) is 3.96 µM (active). On to `C#CCOC(=O)[C@@H](C)Oc1ccc(Oc2ncc(Cl)cc2F)cc1`, for which the result was inactive.

As to `CCCCOCCOCCOCc1cc2c(cc1CCC)OCO2`, the AC50 is 2.22 µM (active). Take `CCCCC(CC)COC(=O)c1ccccc1C(=O)O` (stereo not given): the outcome was inactive. On the same count and under the same terms, then `COC(=O)c1ccccc1C(=O)O`, with “inactive”; and `C=CCOC(Cn1ccnc1)c1ccc(Cl)cc1Cl` (stereo not given), with “inactive”.

`CCSC(=O)N(CC(C)C)CC(C)C`: the compound was classed as inactive.

Take `COCCO`: the compound was classed as inactive. Turning to `CC1(C)C(C=C(Cl)Cl)C1C(=O)OCc1cccc(Oc2ccccc2)c1` (stereo not given), the AC50 was 3.97 µM (active). In the case of `COC(=O)c1c(Cl)nn(C)c1S(=O)(=O)NC(=O)Nc1nc(OC)cc(OC)n1`, the compound was called inactive. Regarding `CCCCOC(=O)[C@@H](C)Oc1ccc(Oc2ccc(C(F)(F)F)cn2)cc1`, the call was inactive. For the compound `COc1c(Cl)ccc(Cl)c1C(=O)O`, the compound was called inactive. The same measure, in the same setting: next, `CCN(CC)C(=O)c1cccc(C)c1`: “inactive”; `COc1nc(C)nc(NC(=O)NS(=O)(=O)c2ccccc2OCCCl)n1`: “inactive”; `CN(C)C(=O)Nc1ccc(Cl)c(Cl)c1`: “inactive”. The same measure, in the same setting: next, `CCCOC(=O)c1ccc(C(=O)OCCC)nc1`: “inactive”. Consider `CCOC(=O)NCCOc1ccc(Oc2ccccc2)cc1`, for which the half-maximal activity concentration (AC50) is 20 µM (active). In the case of `CCOC(=O)C(C)Oc1ccc(Oc2nc3ccc(Cl)cc3o2)cc1` (stereo not given), the result was inactive.

With `CSC(=O)c1cccc2nnsc12`, the outcome was inactive.

On to `CCC(C)OC(=O)N1CCCCC1CCO` (stereo not given), for which the result was inactive. On the same count and under the same terms, next, `CCN(Cc1c(F)cccc1Cl)c1c([N+](=O)[O-])cc(C(F)(F)F)cc1[N+](=O)[O-]`: “inactive”.
